The campaign covered roughly 6,200 compounds. About 2,900 (47%) were called active. The set was probably picked from earlier hits. The list shows a part of the results. A number with no mark means an inactive call. Cut-off read from the data, not from the text of the source: active = inhibition above about 50%; inactive = the rest. Where a SMILES comes first, the peptide text is derived from it. [ ]: non-standard residue; d: D form. Orn = NCCC[CH](N)C(=O)O
test: Mycobacterium tuberculosis growth inhibition, primary screen (AID 1259343); details: inhibition: at 10 µM, hits give high values; outcome: 10 uM

SMILES	inhibition
O=C(NC1CC1c1ccccc1)C1(c2ccccc2)CCC1 (stereo not drawn)	38.3%
CC(=O)Nc1cccc(N=C2NN=C(C34CC5CC(CC(C5)C3)C4)CS2)c1	35.4%
O=C(Nc1ccc2c(c1)CN(C(=O)/C=C/c1cccs1)CC2)c1ccccn1	58.9% (active)
Cc1cc(C)c(-c2nc(NC(=O)C3=COCCO3)sc2C)cc1C	11.4%
CCN1CCc2c(sc(NC(=O)c3ccco3)c2-c2nc3ccccc3s2)C1	87.1% (active)
Cc1ccc2c(c1)C1CN(C)CCC1N2C(=O)NCC1CCCC1 (stereo not drawn)	45.5%
CC(C)CCC(=O)C(C#N)c1nnc(-c2ccccc2)n1C (stereo not drawn)	85.2% (active)
C(=NNc1ccc2ccccc2n1)c1ccc2c(c1)OCCO2	27.8%
Oc1ccc(C2=CCN(c3ncnc4ccccc34)CC2)cc1	15.6%
Cn1ccsc1=NC(=O)CCN1c2ccccc2Sc2ccccc21	-5.61%
CN(Cc1cc(Br)ccc1F)C(=O)NCc1ccco1	-23.8%
CN(CC(O)COCc1ccc2c(c1)OCO2)c1ncc(C(F)(F)F)cc1Cl (stereo not drawn)	78% (active)
O=C(/C=C/c1ccc(O)c(O)c1)OCCc1ccccc1	102% (active)
C=CCc1cc([N+](=O)[O-])ccc1O	101% (active)
O=C(c1c(F)cccc1Cl)N1CCC(c2nc(-c3ccc(F)c(F)c3)no2)CC1	88.5% (active)
CN(Cc1ccc(Cl)cc1Cl)C(=O)C1CCN(c2ccccc2[N+](=O)[O-])CC1	45%
O=C(c1c(-c2ccc(Br)cc2)c2ccccc2[nH]c1=O)C(F)(F)F	18.7%
CC(Cn1cccn1)NC(=O)c1ccc(Br)o1 (stereo not drawn)	22.1%
O=C(Nc1ccc(-c2ccco2)cc1)C1CCCN(Cc2cccc3c2OCO3)C1 (stereo not drawn)	85% (active)
CCCCCCCCc1nnc(N)s1	89.3% (active)
CNC(=O)c1sc(N2CCN(c3ccccc3F)CC2)nc1C	33.2%
CC1CN(C(=O)CN2CCc3sccc3C2c2cccc(F)c2)CCN1C(=O)Nc1ccc([N+](=O)[O-])cc1 (stereo not drawn)	-36.2%
CCc1cc(=O)[nH]c(-n2nc(C)cc2NC(=O)c2cc(=O)c3ccccc3o2)n1	34.9%
COc1cccc(-c2ccc(=O)n(Cc3cccc(F)c3)n2)c1	22.1%
COC(=O)c1c(C)[nH]c(C(=O)NC(C)Cc2cccc(Cl)c2)c1C (stereo not drawn)	30%

SMILES	inhibition
CNC(=O)C(C#N)C(=O)c1sc(-c2ccc(Cl)s2)nc1C (stereo not drawn)	54.5% (active)
Cc1ccc(-n2c(SCC(=O)N3CCNC3=O)nc3sc4c(c3c2=O)CCC4)c(C)c1	91.2% (active)
O=S(=O)(Nc1cnc(-c2ccccc2)nc1)c1ccc(F)c(F)c1	58.3% (active)
O=C(NCC1CCCCO1)c1coc(COc2cccc(C(F)(F)F)c2)n1 (stereo not drawn)	0.47%
CC(C)CC1NC(=O)C(CCCN)NC(=O)C(C(C)C)NC(=O)C2CCCN2C(=O)C(Cc2ccccc2)NC(=O)C(CC(C)C)NC(=O)C(CCCN)NC(=O)C(C(C)C)NC(=O)C2CCCN2C(=O)C(Cc2ccccc2)NC1=O (stereo not drawn) (cyclo(FPV[Orn]LFPV[Orn]L); configuration not given here)	46.4%
CC1=NOC(Cc2ccccc2)C(=O)N1Cc1ccc(C)cc1 (stereo not drawn)	30.2%
CC(C)c1cc(C(=O)N2C[C@@H]3[C@H](C2)[C@H]2CC[C@@H]3O2)cs1	-8.56%
CSc1nnc(SCc2ccc([N+](=O)[O-])cc2)s1	-12.4%
Fc1ccc(/C=C/c2nnc(-c3ccccc3Cl)o2)cc1	42.9%
CCN(CC)c1n[nH]c(-c2cccc(Cl)c2)n1	-6.42%
c1csc(-c2noc(CSc3nc4ccccc4o3)n2)c1	100% (active)
N#CSc1ccc(NS(=O)(=O)c2ccc(Cl)cc2)c(Cl)c1	79.8% (active)
CC(C)c1cc(C(=O)N2CCCC(C(=O)Nc3cccc(-c4ccc(F)cc4)c3)C2)on1 (stereo not drawn)	83.1% (active)
COc1ccc(C(=O)Nc2cnn(C(C)(C)C)c2)c(O)c1	-6.01%
O=C(Nc1ncc(Cc2ccc(Cl)cc2)s1)c1cccs1	53.4% (active)
Cc1oc2nc[nH]c(=O)c2c1C(=O)Nc1ccc(C(C)(C)C)cc1	39.2%
COc1ccc2c(=O)c3c(=O)n(-c4ccccc4)c(C)nc3oc2c1	12.6%
COc1ccc(-c2nn(-c3ccccc3)cc2CN2CCN(c3cnccn3)CC2)c(F)c1	62.9% (active)
COc1ccc(Oc2ccc(C(=O)NCCc3cnc[nH]3)cc2)cc1	52.5% (active)
NC(=O)COc1ccc(C(=O)N2CCc3sccc3C2)cc1	67% (active)
O=C(Nc1ccc(C(=O)O)c(O)c1)c1cc(Cl)cc(Cl)c1	25.6%
C(=NNc1ccccc1)c1c[nH]c2ccccc12	52% (active)
COc1ccc(F)cc1CN1CCN(c2ncnc3sc4c(c23)CCCC4)CC1	60% (active)
CCN1C(=O)SC(Nc2ccc(C)c(Cl)c2)C1=O (stereo not drawn)	96.3% (active)
OC(c1cc(F)cc(Cl)c1)c1ncc(-c2ccc(Cl)cc2)[nH]1 (stereo not drawn)	86.1% (active)

SMILES	inhibition
CC(C)c1cc(C(=O)N2CCCC(C(=O)c3ccc4ccccc4c3)C2)on1 (stereo not drawn)	15.6%
S=c1[nH]nc(CSc2nc3ccccc3s2)o1	-31.5%
Cc1nc(-c2c[nH]c(C(=O)NC3CCC4CCCC4C3)c2)cs1 (stereo not drawn)	87.9% (active)
CN1CCN(C2Cc3ccccc3Sc3ccc(Cl)cc32)CC1 (stereo not drawn)	39.5%
C/C=C/c1c(F)c(F)c(Oc2ccc(C=O)cc2)c(F)c1F	88.6% (active)
N#Cc1cccc(CN2CCN3C(C(=O)Nc4ccc(-n5cccc5)cc4)=COC3=NC2=O)c1	29.2%
C=CCNCC(=O)N(Cc1ccccc1)Cc1ccc(C)s1	21.1%
COc1ccc(-n2nc3ccc(N)cc3n2)cc1	-45%
COc1ccc(CCC(=O)NNc2cccc(Cl)c2)cc1Br	98.9% (active)
Cc1cc(C)cc(NC(=O)CSc2ccc(-c3ccncc3)nn2)c1	84.3% (active)
Clc1ccc(Cn2nnc3c(SCc4cccnc4)ncnc32)cc1	43.6%
CC(=NNC(=S)NC(C)C)c1ccc2c(c1)OCCO2	88.1% (active)
O=C(Nc1cccc(-c2cccc(Cl)c2)c1)C1CCN(C(=O)C2CCCO2)CC1 (stereo not drawn)	9.39%
COc1ccc(NC(=O)c2ccc3c(c2)CCCC3)cn1	97.6% (active)
C=C(C)CN=c1scc(-c2ccco2)n1N=Cc1ccc(O)cc1O	89.4% (active)
Oc1ccc(N2CCN(Cc3nc(-c4ccc(C(F)(F)F)cc4)no3)CC2)cc1	72.1% (active)
O=[N+]([O-])c1c(-n2cccn2)nn(-c2ccccc2)c1C(Cl)Cl	101% (active)
Cc1cc(OCC2CN(C(=O)COCc3ccccc3)CCO2)ccc1Cl (stereo not drawn)	50.5% (active)
O=C(c1ccco1)N1CCC(CCc2ccc(-c3ccccc3)cc2)CC1	81% (active)
CC(C)c1ccc(-n2nnnc2SC(C)c2nnc(-c3ccc([N+](=O)[O-])cc3)o2)cc1 (stereo not drawn)	18.5%
O=C(CCC1CCCCC1)Nc1ccc(-n2cccn2)cc1	37.5%
CCN(CC)C(=O)N1CCN(c2ccc(Nc3ccnc4cc5ccccc5cc34)cc2)CC1	-24.5%
CC(C)c1ccc(NS(=O)(=O)C2CC2)cc1	30.9%
O=C(COc1ccc(Cl)cc1)NC1(c2ccccc2)CCC1	29.4%
CCN1CCc2c(sc(NC(=O)c3ccccc3)c2-c2nc3ccccc3s2)C1	100% (active)

SMILES	inhibition
Cn1c(Sc2ncc(-c3ccc(F)cc3)[nH]2)c(C#N)c(=O)n(C)c1=O	-14.4%
c1ccc(OCc2noc(CN3CC[C@@H]4CCCC[C@H]4C3)n2)cc1	66.7% (active)
C=C(C)CN=c1scc(C)n1N=Cc1sccc1C	21.6%
O=[N+]([O-])c1cc(S(=O)(=O)Nc2ccc(Br)cc2)ccc1Cl	66.2% (active)
Cc1cccn2c(=O)nc(SC/C=C/c3ccccc3)nc12	7.88%
Fc1ccc(Cn2ncc3c2CN(c2nc4ccccc4s2)C3)cc1	32.9%
CC(C)(C)c1ccc2c(c1)CC(CNC(=O)/C=C/c1ccccc1)O2 (stereo not drawn)	27.2%
CN(C)C(=O)c1csc(-c2csc(NCC3CCC3)n2)c1	38.9%
S=c1[nH]nc(-c2ccc(Br)cc2)o1	80.5% (active)
COc1cc(C=NN=c2sc3ccccc3n2C)cc(Br)c1O	10.7%
CN(C(=O)CSc1nc2sc3c(c2c(=O)[nH]1)CCCC3)C1CCCCC1	93.2% (active)
CN(Cc1cc(-c2ccncc2)no1)Cc1ccc(C2CCCCO2)s1 (stereo not drawn)	27.1%
O=C(NC(=S)NC1C2CC3CC(C2)CC1C3)c1cccs1 (stereo not drawn)	56.9% (active)
CCCCCNC(=O)C1CCN(C(=O)c2oc3ccc(Cl)cc3c2C)CC1	29.4%
Cc1ccc(S(=O)(=O)Nc2ccc(Cl)c(C#N)c2)cc1	-29.9%
Cc1c(C#N)c2nc3ccccc3n2c(=O)/c1=C/Nc1ccc(F)cc1	-33.8%
O=C(Nc1cccc(-c2noc(C3CC3)n2)c1)C1CCOCC1	11.2%
O=S(=O)(/C=C/c1ccccc1)NCCc1cccc2ccccc12	6.24%
CC(C)Cc1noc(Cn2cc(I)cn2)n1	91.5% (active)
COc1ccc(OCc2nc(C(=O)N3CCC3c3ccc(F)cc3)co2)cc1 (stereo not drawn)	28.5%
COc1ccc(OCCCCOc2ccccc2OC)cc1	97.5% (active)
Cc1cc(C)c(CN2CCC(CO)(CCOc3ccccc3)CC2)cc1C	17.3%
COc1cc(C(=O)N2CCOC(COc3ccc(C)cc3)C2)cc(Cl)n1 (stereo not drawn)	29.3%

Reference: PubChem BioAssay AID1259343 (VanderVen Lab, College of Veterinary Medicine, Cornell …, 2017)
